This is an account of results in PubChem BioAssay (NCATS).

A short description of experiment [1]: Quantitative High-Throughput drug screen in 47 multiple myeloma cell lines against the NCATS MIPE library collection: VP6_DJ cell viability assay (AID 1919867). Also: nearly all actives have a fitted effect of over 40% in size. The method in brief: (§1)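 ATP-based CellTiter-Glo luminescence after 48 h drug exposure (37 °C, 5% CO2) of 500 myeloma cells per well. DMSO-only wells set 100% viability, media-only wells 0%; MIPE 4.0 library added by pin tool.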

Experiment [2] is described as follows: Quantitative High-Throughput drug screen in 47 multiple myeloma cell lines against the NCATS MIPE library collection: UTMC2_PLB cell viability assay (AID 1919868). Also: nearly all actives have a fitted effect of over 55% in size. Conditions: CellTiter-Glo ATP luminescence, 48 h; viability (% of DMSO control): at 45.8 µM (top of the series). In outline: as §1
(ATP-based viability assays read luminescence as a measure of living cells.)

The nature of experiment [3]: Quantitative High-Throughput drug screen in 47 multiple myeloma cell lines against the NCATS MIPE library collection: PE2_PLB cell viability assay (AID 1919869). Also: nearly all actives have a fitted effect of over 35% in size. The method in brief: as §1
Experiment [4] can be described thus: Quantitative High-Throughput drug screen in 47 multiple myeloma cell lines against the NCATS MIPE library collection: PCM6_Riken cell viability assay (AID 1919870). Also: nearly all actives have a fitted effect of over 30% in size. In outline:
as §1

Experiment [5] is described as follows: Quantitative High-Throughput drug screen in 47 multiple myeloma cell lines against the NCATS MIPE library collection: RPMI8226_ATCC cell viability assay (AID 1919871). Also: nearly all actives have a fitted effect of over 30% in size. In outline:
as §1

The nature of experiment [6]: Quantitative High-Throughput drug screen in 47 multiple myeloma cell lines against the NCATS MIPE library collection: OPM2_DSMZ cell viability assay (AID 1919872). Also: nearly all actives have a fitted effect of over 30% in size. In outline: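 Steps: seed 500 cells per well; pin-transfer MIPE 4.0 library; incubate 48 h at 37C, 5% CO2, humidified; add CellTiter-Glo, 5 min room temperature; read luminescence.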
Experiment [7] can be described thus: Quantitative High-Throughput drug screen in 47 multiple myeloma cell lines against the NCATS MIPE library collection: KMS11_JCRBsus cell viability assay (AID 1919873). Also: nearly all actives have a fitted effect of over 50% in size. The method in brief: as §1
Experiment [8] can be described thus: Quantitative High-Throughput drug screen in 47 multiple myeloma cell lines against the NCATS MIPE library collection: KMS28BM_JCRB cell viability assay (AID 1919874). Also: nearly all actives have a fitted effect of over 35% in size. The method in brief:
as §1

Results filed as inconclusive are left out. Calls of active or inactive are those of the source. Calls follow the shape of the dose curve; as a rule, active = well fitted cell-killing curve with a large enough effect; inconclusive = small, poorly fitted or top-dose-only effect, or effect the other way; inactive = no such curve, though single readings can be large or run the other way.
Potency is read from the fitted curve at half-maximal effect.

Consider `COc1cccc2c1C(=O)c1c(O)c3c(c(O)c1C2=O)C[C@@](O)(C(=O)CO)C[C@H]3O[C@H]1C[C@H](N)[C@H](O)[C@H](C)O1`, for which the Potency was 264 nM (active) in experiment [1]; 118 nM (active) in experiment [2]; 118 nM (active) in experiment [3]; 105 nM (active) in experiment [4]; 235 nM (active) in experiment [5]; 1180 nM (active) in experiment [6]. Moreover, the Potency in experiment [7] was 743 nM (active); in experiment [8] it was 296 nM (active).
With `COc1cccc2c1C(=O)c1c(O)c3c(c(O)c1C2=O)C[C@@](O)(C(=O)CO)C[C@@H]3O[C@H]1C[C@H](N)[C@@H](O)[C@H](C)O1`, the Potency in experiment [1] was 935 nM (active); in experiment [2], 118 nM (active); in experiment [3] it was 148 nM (active); in experiment [4] it was 209 nM (active); in experiment [5] it was 935 nM (active); in experiment [6], 2090 nM (active). Moreover, the Potency in experiment [7] is 935 nM (active); in experiment [8] it was 418 nM (active).
Consider `O=C(C[C@@H]1CC=CCCC(=O)O[C@H](c2ccccc2)CNC1=O)NCc1ccc(Cl)cc1`, for which the Potency in experiment [1] is 13200 nM (active); in experiment [3], 9350 nM (active); in experiment [4], 5900 nM (active). Moreover, the Potency result in experiment [2], in experiment [5], in experiment [6], in experiment [7] and in experiment [8] was “inactive” each time.
On to `C[C@]12CCC(=O)C=C1[C@@H]1CC1[C@H]1[C@H]3[C@@H]4C[C@H]4[C@@]4(CCC(=O)O4)[C@@]3(C)CC[C@H]12` (stereo partly drawn), for which the Potency result in experiment [1], in experiment [3], in experiment [4] and in experiment [6] was “inactive” throughout. For the same molecule, the Potency in experiment [5] is 18700 nM (active); in experiment [8] it was 11800 nM (active).
With `Oc1cc(-c2nc(-c3ccccc3)[nH]c2-c2ccncc2)ccc1Cl`, the Potency in experiment [1] is 3720 nM (active); in experiment [2] it was 7430 nM (active); in experiment [3], 5260 nM (active); in experiment [4], 2960 nM (active); in experiment [5], 16600 nM (active); in experiment [7], 14800 nM (active).
`CC(=CC(=O)Nc1ccccc1C(=O)O)c1ccc2ccccc2c1`: the Potency in experiment [1] was 18700 nM (active); in experiment [3], 23500 nM (active). Further, the Potency result in experiment [6], in experiment [7] and in experiment [8] was “inactive” each time.
Regarding `CCN(CC)CCCCNc1ncc2c(n1)N(C)C(=O)N(c1c(Cl)c(OC)cc(OC)c1Cl)C2`, the Potency is 18700 nM (active) in experiment [1]; 16600 nM (active) in experiment [4]; 14800 nM (active) in experiment [5]; 20900 nM (active) in experiment [7]; 11800 nM (active) in experiment [8]. In addition, the Potency entry in experiment [2] was “inactive”.
Regarding `CCOc1cc2ncc(C#N)c(Nc3ccc(OCc4ccccn4)c(Cl)c3)c2cc1NC(=O)C=CCN(C)C`, the Potency in experiment [1] is 1180 nM (active); in experiment [2] it was 209 nM (active); in experiment [3], 5260 nM (active); in experiment [4], 332 nM (active); in experiment [7] it was 14800 nM (active).
In the case of `N#CC(=C(O)c1ccc(Cl)cc1Cl)c1nc2cc(Cl)ccc2c(=O)[nH]1`, the Potency in experiment [1] is 16600 nM (active). For the same molecule, the Potency result in experiment [2], in experiment [5], in experiment [6], in experiment [7] and in experiment [8] was “inactive” each time.
As to `CC(C)(O)Cn1c(NC(=O)c2ccc(-c3cn[nH]c3)s2)nc2cc(CN3CCOCC3)ccc21`, the Potency in experiment [1] is 743 nM (active); in experiment [2], 372 nM (active); in experiment [3], 1320 nM (active); in experiment [4], 418 nM (active); in experiment [5], 2350 nM (active); in experiment [6], 2350 nM (active). In addition, the Potency in experiment [8] was 743 nM (active).
For the molecule `O=C(NNC(=O)c1ccc(CNS(=O)(=O)c2ccc(F)c(Cl)c2)cc1)c1ccccc1`, the Potency result in experiment [1], in experiment [2], in experiment [3], in experiment [4], in experiment [5] and in experiment [6] was “inactive” each time. Moreover, the Potency entry in experiment [7] and in experiment [8] was “inactive” throughout.
On to `CCCCCCCCCCCCc1ccc(S(=O)(=O)Nc2nncs2)cc1`, for which the Potency entry in experiment [1], in experiment [2], in experiment [4], in experiment [6], in experiment [7] and in experiment [8] was “inactive” throughout. The Potency in experiment [3] is 8330 nM (active).
For the molecule `C[N+](C)([O-])CCNc1ccc(NCC[N+](C)(C)[O-])c2c1C(=O)c1c(O)ccc(O)c1C2=O`, the Potency result in experiment [1], in experiment [3], in experiment [5], in experiment [6] and in experiment [7] was “inactive” throughout.
Regarding `Nc1nc(N)c2nc(-c3cccc(O)c3)c(-c3cccc(O)c3)nc2n1`, the Potency in experiment [1] is 3320 nM (active); in experiment [2], 3720 nM (active); in experiment [3], 2960 nM (active); in experiment [4], 2640 nM (active); in experiment [8], 20900 nM (active).
Turning to `CCS(=O)(=O)Nc1ccc2[nH]c(O)c(C(=Nc3ccc(CN4CCCCC4)cc3)c3ccccc3)c2c1`, the Potency in experiment [1] is 590 nM (active); in experiment [2], 93.5 nM (active); in experiment [3] it was 469 nM (active); in experiment [4], 3720 nM (active); in experiment [5], 332 nM (active); in experiment [6] it was 833 nM (active). The values for the Potency in experiment [7] and in experiment [8] were 166 nM (active) and 132 nM (active), respectively.
As for `Nc1ccn(C[C@@H](CO)OCP(=O)(O)O)c(=O)n1`, the Potency result in experiment [1], in experiment [5] and in experiment [8] was “inactive” each time.
As to `O=C(O)CCCCCC(=O)NN=C1CCCC1`, the Potency entry in experiment [1], in experiment [3], in experiment [4], in experiment [5], in experiment [6] and in experiment [7] was “inactive” throughout. Further, in experiment [8], the Potency result was “inactive”.
